# According to PubChem BioAssay (NCATS):
# Inconclusive results are not listed. Active and inactive are the calls of the source. Unless noted, the call rests on the fitted dose curve; in most records, active means well fitted curve in the direction sought with a large enough effect; inconclusive means small, poorly fitted or top-dose-only effect, or another doubt; inactive means no such curve, though single readings can be large; an effect the other way counts as inactive or inconclusive.
# Columns and labels:
# [1] = qHTS to identify inhibitors of the type 1 interferon - major histocompatibility complex class I in skeletal muscle: primary screen against the NCATS Mechanism Interrogation Plate v5.0 (MIPE) Libary (AID 1347411); further: nearly all actives have a fitted effect of over 65% in size; further: potency means the concentration at half of the fitted maximal effect;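 on activity change, negative = inhibition: plate controls were vehicle for no effect and reference inhibitor for full effect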
# Procedure, shortened: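 Immortalized human myoblasts (C25cl48) with HiBit knocked into endogenous HLA-B*08:01 were stimulated with 4 ng/ml IFN-beta and given compounds in 11-point 1:3 titration from 46 uM. After 24 h at 37 C, lytic HiBiT luminescence was read.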
# [2] = molecular target: Cytochrome P450 2D6 (Homo sapiens) (UniProt P10635); assay: Cytochrome P450 family 2 subfamily D member 6 (CYP2D6) small molecule antagonists: luciferase biochemical (cell-free) qHTS assay (AID 1645840; active means well fitted curve in the direction sought with a large enough effect in the repeat runs; an effect the other way counts as inactive or inconclusive; further: nearly all actives have a fitted effect of over 55% in size; further: potency means the concentration at half of the fitted maximal effect)
# Cytochrome P450 2D6 (Homo sapiens), sequence (P10635 whole entry, looked up): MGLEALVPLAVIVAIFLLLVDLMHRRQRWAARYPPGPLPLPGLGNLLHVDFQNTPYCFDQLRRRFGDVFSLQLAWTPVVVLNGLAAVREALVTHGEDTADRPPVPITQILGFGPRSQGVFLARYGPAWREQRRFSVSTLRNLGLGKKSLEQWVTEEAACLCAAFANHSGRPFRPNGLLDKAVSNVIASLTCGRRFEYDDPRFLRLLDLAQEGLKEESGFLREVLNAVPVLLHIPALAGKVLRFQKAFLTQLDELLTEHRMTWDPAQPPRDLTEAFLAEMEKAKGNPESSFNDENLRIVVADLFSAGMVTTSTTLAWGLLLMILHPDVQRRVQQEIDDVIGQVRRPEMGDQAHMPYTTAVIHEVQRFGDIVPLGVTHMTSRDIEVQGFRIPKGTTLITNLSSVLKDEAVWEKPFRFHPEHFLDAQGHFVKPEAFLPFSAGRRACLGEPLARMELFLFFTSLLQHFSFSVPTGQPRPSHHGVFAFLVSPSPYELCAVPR
# Procedure, shortened: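 P450-Glo luminescent screen: recombinant CYP2D6 enzyme–proluciferin substrate mix preincubated with compound 10 min at room temperature, then NADPH regeneration added for 1 h at room temperature. Detection reagent added for 20 min; luciferin light read as relative luminescence units.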
# [3] = molecular target: Cytochrome P450 2C9 (Homo sapiens) (UniProt P11712); assay: Cytochrome P450 family 2 subfamily C member 9 (CYP2C9) small molecule antagonists: luciferase biochemical (cell-free) qHTS assay (AID 1645842; active means well fitted curve in the direction sought with a large enough effect in the repeat runs; an effect the other way counts as inactive or inconclusive; further: nearly all actives have a fitted effect of over 55% in size; further: potency means the concentration at half of the fitted maximal effect; on activity change, negative = inhibition: on the % scale 0 is the no-effect control and ±100 the full control effect)
# Cytochrome P450 2C9 (Homo sapiens), sequence (P11712 whole entry, looked up): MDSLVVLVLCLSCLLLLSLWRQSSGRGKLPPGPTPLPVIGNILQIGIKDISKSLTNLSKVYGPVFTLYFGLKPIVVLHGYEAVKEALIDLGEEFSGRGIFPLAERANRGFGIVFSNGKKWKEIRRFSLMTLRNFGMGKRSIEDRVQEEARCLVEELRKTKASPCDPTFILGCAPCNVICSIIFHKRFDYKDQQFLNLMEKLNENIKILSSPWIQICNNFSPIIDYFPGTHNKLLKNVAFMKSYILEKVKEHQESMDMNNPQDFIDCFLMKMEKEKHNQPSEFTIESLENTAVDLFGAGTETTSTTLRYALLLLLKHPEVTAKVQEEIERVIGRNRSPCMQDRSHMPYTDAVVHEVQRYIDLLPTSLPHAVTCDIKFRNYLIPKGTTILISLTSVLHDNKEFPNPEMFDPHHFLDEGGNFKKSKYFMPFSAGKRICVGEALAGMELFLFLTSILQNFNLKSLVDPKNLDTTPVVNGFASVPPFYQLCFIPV
# Procedure, shortened: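 Luminescence, after 20 min with luciferin detection reagent, reflected CYP2C9 turnover during a 1 h NADPH-driven reaction at 37C. Enzyme-substrate mix contained 0.4% bovine serum albumin and was preincubated with compound 10 min at room temperature.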
# [4] = Primary fluorescence-based thiol-reactive (MSTI) qHTS assay for identification of artifact compounds. (AID 1845221); further: nearly all actives have a fitted effect of over 65% in size; further: potency means the concentration at half of the fitted maximal effect
# Procedure, shortened: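 Probe: MSTI 4 uM, PBS pH 7.4, 2% DMSO. Incubation 1 h, RT, light-protected. Readout fluorescence 525/598 nm.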
# [5] = qHTS drug screen for cell cycle checkpoint inhibitors in PARPi-resistant BRCA-mutant ovarian cancer cell lines. (AID 1963452; calls by dose curve); conditions: PEO1/OlaR viability, CellTiter-Glo luminescence, 96 h, stronger effect = lower value
# Procedure, shortened: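 PEO1, PEO4 and PEO1/OlaR ovarian cancer cells, 600 per well, exposed 96 h at 37C to a dilution series. Viability read by CellTiter-Glo luminescence, normalized to DMSO and empty wells; activity summarized as Z-AUC.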
# [6] = test system: NIH3T3; assay: Cytotoxic Profiling of Annotated Libraries Using Quantitative High-Throughput Screening (AID 1296008); conditions: Five cell lines viability, CellTiter-Glo ATP luminescence, 48-72 h; max response: stronger effect = lower value; further: nearly all actives have a fitted effect of over 60% in size; further: potency means the concentration at half of the fitted maximal effect; on max response: on the % scale 0 is the no-effect control and ±100 the full control effect
# Procedure, shortened: (§1)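 Cells exposed to compounds for 48 or 72 hr at 37 degrees Celsius. Viability read as ATP-coupled luminescence with CellTiter-Glo after 10 min at room temperature.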
# [7] = test system: CAOV3; assay: Primary qHTS to identify gynecologic anti-cancer compounds using libraries of approved drugs and bioactive compounds (AID 1345084); conditions: Gynecologic cancer cell panel viability, ATPlite luminescence, 48 h; series mostly up to 57.5 µM; further: nearly all actives have a fitted effect of over 55% in size; further: potency means the concentration at half of the fitted maximal effect
# Procedure, shortened: (§2)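 Cell viability after 48 h drug treatment, ATPlite luminescence readout; five doses.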
# [8] = test system: SKOV3; assay: as above; conditions: Gynecologic cancer cell panel viability, ATPlite luminescence, 48 h; series mostly up to 57.5 µM
# Procedure, shortened: as §2
# [9] = P-glycoprotein substrates identified in KB-8-5-11 adenocarcinoma cell line, qHTS therapeutic library screen (AID 1346987); further: nearly all actives have a fitted effect of over 65% in size; further: potency means the concentration at half of the fitted maximal effect
# Procedure, shortened: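 KB-8-5-11, a colchicine-selected P-gp-overexpressing KB-3-1 subline, was grown without colchicine for the assay. Cells were seeded at 500 cells/well, dosed in concentration-response and incubated 72 h at 37 degree C, 5% CO2. Viability was read by CellTiter-Glo luminescence.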
# [10] = test system: HaCat; assay: Cytotoxic Profiling of Annotated Libraries Using Quantitative High-Throughput Screening (AID 1296008); conditions: Five cell lines viability, CellTiter-Glo ATP luminescence, 48-72 h; max response: stronger effect = lower value; further: nearly all actives have a fitted effect of over 60% in size; further: potency means the concentration at half of the fitted maximal effect; on max response: on the % scale 0 is the no-effect control and ±100 the full control effect
# Procedure, shortened: as §1
# [11] = molecular target: Catechol O-methyltransferase (Homo sapiens) (UniProt P21964); assay: Confirmatory Screen for Target Class Profiling of Small Molecule Inhibitors of Methyltransferases (AID 1745852; calls by dose curve; further: potency means the concentration at half of the fitted maximal effect; on activity change, negative = inhibition: on the % scale 0 is the no-effect control and ±100 the full control effect); conditions: MTase-Glo luminescence, SAH detection, recombinant enzyme; measured here: COMT max response; stronger effect = lower value
# Catechol O-methyltransferase (Homo sapiens), sequence (P21964 whole entry, looked up): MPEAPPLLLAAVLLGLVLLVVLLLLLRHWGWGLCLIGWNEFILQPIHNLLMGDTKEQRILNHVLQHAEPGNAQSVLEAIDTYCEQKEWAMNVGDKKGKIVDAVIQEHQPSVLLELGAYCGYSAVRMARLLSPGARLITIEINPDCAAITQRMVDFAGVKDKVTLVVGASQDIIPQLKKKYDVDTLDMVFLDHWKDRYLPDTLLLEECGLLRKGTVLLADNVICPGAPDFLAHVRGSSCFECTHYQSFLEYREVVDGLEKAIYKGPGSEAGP
# [12] = molecular target: Guanidinoacetate N-methyltransferase (Homo sapiens) (UniProt Q14353); assay: as above; conditions: activity change, negative = inhibition: at 57.3 µM (top of the series) unless noted
# [13] = molecular target: Nicotinamide N-methyltransferase (Homo sapiens) (UniProt P40261); assay: as above; conditions: MTase-Glo luminescence, SAH detection, recombinant enzyme; measured here: NNMT max response; stronger effect = lower value
# Nicotinamide N-methyltransferase (Homo sapiens), sequence (P40261 whole entry, looked up): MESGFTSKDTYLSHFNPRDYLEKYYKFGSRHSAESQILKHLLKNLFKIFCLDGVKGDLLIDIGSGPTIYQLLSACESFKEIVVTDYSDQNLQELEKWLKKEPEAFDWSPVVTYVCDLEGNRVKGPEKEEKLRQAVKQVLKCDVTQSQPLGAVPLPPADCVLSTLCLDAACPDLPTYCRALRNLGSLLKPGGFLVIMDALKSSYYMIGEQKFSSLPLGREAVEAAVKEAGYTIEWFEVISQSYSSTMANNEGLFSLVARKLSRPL
# [14] = molecular target: Phenylethanolamine N-methyltransferase (Homo sapiens) (UniProt P11086); assay: as above; conditions: MTase-Glo luminescence, SAH detection, recombinant enzyme; measured here: PNMT max response; stronger effect = lower value
# Phenylethanolamine N-methyltransferase (Homo sapiens), sequence (P11086 whole entry, looked up): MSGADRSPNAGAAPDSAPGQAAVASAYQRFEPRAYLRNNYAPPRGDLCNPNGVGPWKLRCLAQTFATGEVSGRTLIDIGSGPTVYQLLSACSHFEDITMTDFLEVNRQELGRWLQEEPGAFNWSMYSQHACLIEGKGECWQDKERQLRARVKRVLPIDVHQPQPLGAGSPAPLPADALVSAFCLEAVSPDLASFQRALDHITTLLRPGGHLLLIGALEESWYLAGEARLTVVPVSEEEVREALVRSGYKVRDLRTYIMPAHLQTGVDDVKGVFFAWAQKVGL
# [15] = molecular target: N-terminal Xaa-Pro-Lys N-methyltransferase 1 (Homo sapiens) (UniProt Q9BV86); assay: Confirmatory qHTS for Inhibitors of N-terminal methyltransferase 1 (NTMT1): MTaseGlo Assay (AID 1645874);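 further: luminescence from SAH made as NTMT1 methylates SPKRIA peptide using SAM; 0% = DMSO control and -100% = no-enzyme control; nearly all actives have a fitted effect of over 65% in size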
# N-terminal Xaa-Pro-Lys N-methyltransferase 1 (Homo sapiens), sequence (Q9BV86 whole entry, looked up): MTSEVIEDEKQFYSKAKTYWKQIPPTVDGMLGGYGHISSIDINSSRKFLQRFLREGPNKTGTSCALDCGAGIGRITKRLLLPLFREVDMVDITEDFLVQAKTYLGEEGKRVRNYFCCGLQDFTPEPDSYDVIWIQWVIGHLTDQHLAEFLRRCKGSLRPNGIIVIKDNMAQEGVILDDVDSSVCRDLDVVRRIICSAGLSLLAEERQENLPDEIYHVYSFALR
# Procedure, shortened: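 Compounds are incubated with 125 nM NTMT1 and 100 uM SAM for 15 min before the SPKRIA peptide (1 uM) starts a 30 min room-temperature methylation. SAH is measured by coupled luciferase luminescence and curves fitted to a Hill equation.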
# [16] = Confirmatory screen NINDS Rhodamine qHTS for Zika virus inhibitors (AID 1347161); further: potency means the concentration at half of the fitted maximal effect; nearly all actives have a fitted effect of over 60% in size
# Procedure, shortened: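 Each compound, titrated, sat 15 min with 25 nM linked protease before 1.5 microM Rhodamine110 substrate went in. Fluorescence gain over the next 15 min, in pH 8.0 Tris with Tween 20, gave Hill-fitted curves.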
# [17] = test system: Zika virus NS2B-NS3 protease (linked construct); assay: 384 well plate NINDS Rhodamine confirmatory qHTS for Zika virus inhibitors (AID 1347164)
# Procedure, shortened: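 Linked NS2B-NS3 protease (final 5, 30 or 60 nM) preincubated ~15 minutes with compounds, then 10 microM Ac-LKRR-Rhodamine 110 added. Fluorescence (485/538 nm) read after 25 minutes at room temperature, normalized to no-enzyme and no-inhibitor controls.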
# [18] = Drug repurposing screens with cells derived from glioblastoma tumor samples (AID 1345199); conditions: GBM patient neurospheres viability, ATP luminescence, 48 h; at 91.6 µM (top of the series); tumour line D; further: on the % scale 0 is the no-effect control and ±100 the full control effect; nearly all actives have a fitted effect of over 40% in size
# Procedure, shortened: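 Four patient lines of CD133+ GBM neurospheres were screened at several concentrations; hits were retested in those lines plus three slower-growing GBM lines, using 48-hour treatment and ATP-based viability.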
# [19] = measured here: PEO1 parental Z-AUC
structure (smiles),measurement,setting,value
CNCc1ccc(C)c(NC(=O)c2ccc(Nc3nc(-c4ccccc4)c4ccccc4n3)cc2)c1,Potency,[1],33 µM (active)
same,Potency,[2],12 µM (active)
same,Potency,[3],inactive
same,Potency,[4],inactive
same,Z-AUC,[5],-0.484 (inactive)
same,Z-AUC,[5]; [19],-0.199
same,Z-AUC,[5]; measured here: PEO4 Z-AUC,-0.532
same,Potency,[6],18.4 µM (active)
CC(=O)N1CCN([C@H]2CCN(C(=O)N(C)[C@H](C)c3cc(C(F)(F)F)cc(C(F)(F)F)c3)[C@@H](c3ccc(F)cc3C)C2)CC1,Potency,[2],26.8 µM (active)
same,Potency,[4],inactive
same,Potency,[7],inactive
same,Potency,[8],inactive
C=C1[C@@H](C2=CC(=O)OC2)CC[C@@]2(O)[C@@H]1CC1[C@H]2CC[C@@H]2C[C@@H](O[C@H]3O[C@@H](C)[C@@H](O[C@@H]4O[C@H](CO[C@@H]5O[C@H](CO)[C@@H](O)[C@H](O)[C@H]5O)[C@@H](O)[C@H](O)[C@H]4O)[C@H](OC)[C@H]3O)CC[C@]12C (stereo not given in full),Potency,[9],3.48 µM (active)
same,outcome,[6],inactive
CN[C@@H]1[C@@H](O)[C@@H](O[C@@H]2[C@@H](O)[C@H](O[C@H]3O[C@@H]([C@@H](C)NC)CC[C@H]3N)[C@@H](N)C[C@H]2N)OC[C@]1(C)O,Potency,[7],inactive
same,Potency,[8],inactive
O=C1c2c(O[C@@H]3O[C@H](CO)[C@@H](O)[C@H](O)[C@H]3O)cc(O)cc2OC1(O)Cc1ccc(O)cc1 (stereo not given in full),outcome,[10],inactive
same,Potency,[7],10 µM (active)
COCCNCc1ccc(-c2cc3nccc(Oc4ccc(NC(=S)NC(=O)Cc5ccc(F)cc5)cc4F)c3s2)nc1,Potency,[9],16.4 µM (active)
same,Potency,[1],8.29 µM (active)
same,Z-AUC,[5],0.225 (inactive)
same,Z-AUC,[5]; [19],-0.316
same,Z-AUC,[5]; measured here: PEO4 Z-AUC,0.00247
same,Potency,[6],6.51 µM (active)
C=C(C)C(=O)O[C@H]1[C@H]2C(=C)C(=O)O[C@@H]2C[C@@H](C)/C=C\C(=O)[C@](C)(O)[C@@H]1OC(C)=O,Potency,[9],2.82 µM (active)
same,Potency,[6],7.09 µM (active)
same,Potency,[7],8.91 µM (active)
same,Potency,[8],11.2 µM (active)
CC1(CO)CCCC2(C)C1C(OC(=O)c1ccccc1)C=C1C(=O)OCC12O (stereo not given),Potency,[6],12.8 µM (active)
CNCCN(C)Cc1cn[nH]c1-c1ccc(OC2CC(OCCC3CCOCC3)C2)cc1 (stereo not given),Potency,[1],inactive
same,activity,[11],0.741%
same,"activity change, negative = inhibition",[12],7.78%
same,activity,[13],-3.1%
same,activity,[14],-1.61%
same,Z-AUC,[5],-0.683 (inactive)
same,Z-AUC,[5]; [19],-1
same,Z-AUC,[5]; measured here: PEO4 Z-AUC,-0.979
same,max response,[6],-20% (inactive)
CCS(=O)(=O)N(Cc1cccnc1)c1cccc(-c2ccc(C#N)cc2)c1,Potency,[9],23.1 µM (active)
same,Potency,[3],9.52 µM (active)
same,Potency,[4],inactive
same,max response,[6],-19.5% (inactive)
same,Potency,[7],inactive
Cc1cc(CN)cc(C)c1NC(=O)c1ccc(-c2cc(Cl)ccc2Cl)o1,Potency,[9],20.6 µM (active)
same,Potency,[4],inactive
same,Potency,[7],inactive
same,Potency,[8],inactive
Cc1cc(CS(=O)(=O)c2ccccc2)cc(OCc2ccc(CN3CCC[C@@H]3CO)cc2)c1,Potency,[1],inactive
same,Potency,[15],inactive
same,Potency,[4],inactive
same,Z-AUC,[5],0.153 (inactive)
same,Z-AUC,[5]; [19],0.253
same,Z-AUC,[5]; measured here: PEO4 Z-AUC,0.0408
same,Potency,[6],20.6 µM (active)
C=C1C(=O)O[C@@H]2CC(C)=C([C@@H](C)CCCO)[C@@H](OC(=O)C(C)C)[C@H]12,activity,[11],-63.9%
same,"activity change, negative = inhibition",[12],0%
same,activity,[13],-0.804%
same,activity,[14],1.36%
same,Potency,[4],14.7 µM (active)
same,max response,[6],-12.2% (inactive)
same,Potency,[7],inactive
Nc1nc(NCC2CCC(CNS(=O)(=O)c3cccc4ccccc34)CC2)nc2ccccc12 (stereo not given),Potency,[2],3.38 µM (active)
same,Potency,[3],4.77 µM (active)
same,activity,[11],-12.1%
same,"activity change, negative = inhibition",[12],-4.41%
same,activity,[13],-26.1%
same,activity,[14],-28.4%
same,Potency,[4],inactive
same,Potency,[6],20.6 µM (active)
C=C1[C@@H](C)[C@H]2[C@H](Cc3c[nH]c4ccccc34)NC(=O)[C@]23C(=O)/C=C/C(=O)[C@H](O)/C(C)=C\[C@@H](C)C/C=C/[C@H]3[C@@H]1O,Potency,[9],inactive
same,Potency,[4],inactive
same,Potency,[6],3.55 µM (active)
same,Potency,[7],inactive
Oc1ccc(Nc2nc(-c3ccc(Cl)cc3)cs2)cc1,Potency,[4],1.5 µM (active)
same,Z-AUC,[5],-0.146 (inactive)
same,Z-AUC,[5]; [19],0.0588
same,Z-AUC,[5]; measured here: PEO4 Z-AUC,0.0633
same,max response,[10],-8.45% (inactive)
Cc1ccn(-c2cc(Cl)ccc2[C@@H](Oc2cc(-c3ccc(C[C@H](N)C(=O)O)cc3)nc(N)n2)C(F)(F)F)n1,Potency,[16],24.8 µM (active)
same,Potency,[17],28.2 µM (active)
same,activity,[11],-0.316%
same,"activity change, negative = inhibition",[12],0%
same,activity,[13],-31.2%
same,activity,[14],-1.43%
same,Potency,[4],inactive
same,Potency,[7],inactive
same,Potency,[8],inactive
Cc1nc(C)c2c(n1)N(Cc1ccc(-c3ccccc3-c3nn[nH]n3)cc1)C(=O)CC2,Potency,[2],inactive
same,Potency,[4],inactive
same,Potency,[7],inactive
same,Potency,[8],inactive
CC(=O)C1=C(O)C2c3c[nH]c4cccc(c34)CC2C(C)(C)N(C)C1=O (stereo not given),Potency,[9],9.2 µM (active)
same,Potency,[4],3.36 µM (active)
same,max response,[10],-23.8% (inactive)
same,Potency,[8],inactive
Nc1ccc(N)c([N+](=O)[O-])c1,Potency,[7],inactive
same,Potency,[8],inactive
same,"activity, negative = cell killing",[18],-23.5% (inactive)
CC1=CC(=O)[C@@]2(C(C)C)C[C@@H]12,activity,[11],-4.64%
same,Potency,[12],48.2 µM (active)
same,activity,[13],-30.7%
same,activity,[14],-13.4%
same,Potency,[7],inactive
same,Potency,[8],inactive
CC[C@H]1OC(=O)[C@H](C)[C@@H](O[C@H]2C[C@@](C)(OC)[C@@H](O)[C@H](C)O2)[C@H](C)[C@@H](O[C@@H]2O[C@H](C)C[C@H](N(C)C)[C@H]2O)[C@](C)(O)C[C@@H](C)/C(=N/OCOCCOC)[C@H](C)[C@@H](O)[C@]1(C)O,Potency,[9],inactive
same,Potency,[4],inactive
same,Potency,[8],inactive
CC(=O)Nc1ccc(C(=O)Nc2ccccc2N)cc1,Z-AUC,[5],-0.302 (inactive)
same,Z-AUC,[5]; [19],-0.636
same,Z-AUC,[5]; measured here: PEO4 Z-AUC,-0.146
same,Potency,[7],inactive
C=C(C(=O)O)C1CC2=C(C)C(=O)CC2C(C)CC1O (stereo not given),Potency,[4],26.7 µM (active)
same,Potency,[7],inactive
same,Potency,[8],inactive
O=C(CC1NCCC[C@H]1O)Cn1cnc2cc(Br)c(Cl)cc2c1=O (stereo not given in full),Potency,[8],inactive
